# Reference: PubChem BioAssay (Tox21)
# Records with an inconclusive call do not appear. Values without a mark were called inactive. Calls of active or inactive are those of the source. Calls come from the whole dose curve.
# Assay: qHTS assay for small molecules that induce genotoxicity in human embryonic kidney cells expressing luciferase-tagged ATAD5 - cell viability (AID 651634); note: nearly all actives have a fitted effect of over 25% in size
# Conditions: HEK293T ATAD5-luc cells viability, CellTiter-Fluor, 15.5 h; series mostly up to 83.3 µM; activity, negative = cytotoxicity: at the top concentration
# Excerpt: National Center for Advancing Translational Sciences [NCATS]
# NIH Chemical Genomics Center [NCGC]
# U.S. Environmental Protection Agency [EPA]
# National Institutes of Environmental Health Sciences [NIEHS]
# National Toxicology Program [NTP]
# U.S. Food and Drug Administration [FDA]
# Enhanced Level of Genome Instability Gene 1 (ELG1; human ATAD5) protein levels increase in response to various types of DNA damage. Using a luciferase reporter-gene tagged with ElG1, a cell-based assay [developed by Kyungjae Myung, NHGRI, NIH] was used to measure the induction of ATAD5 in human embryonic kidney cells (HEK293T). So, increase in luciferase activity can be used to identify the compounds that cause genetic stress. In addition to genotoxicity, these cells were also used to test for cytotoxicity by measuring the protease activity within live cells.
# Tox21 Assay Protocol Summary:
# For cytotoxicity screening, 2,000 cells in 5 uL/well were dispensed into white, solid-bottom 1536-well plates using a Multidrop Combi (Thermo Scientific) dispenser. Following transfer of 23 nL compound or DMSO vehicle by a pin tool, the plates were incubated 15.5 hr at 37C and 5% CO2. 1 ul CellTiter-Fluor reagent (Promega, Madison, WI) was then added to each plate and following 30 min incubation at 37C, fluorescence intensity was quantified on a ViewLux CCD-based plate reader.
# % is set by controls: 0 for no effect and ±100 for the full control effect; potency is the fitted concentration of half-maximal effect.
Structure (SMILES),"activity, negative = cytotoxicity",Potency
CC1=CC[C@H](C(C)C)C=C1,28.3%,–
C=CCOc1ccccc1OCC(O)CNC(C)C (stereo not given),27.2% [at 39.1 µM],–
O=C1OC(=O)C2C3C=CC(C3)C12 (stereo not given),18.5%,–
C[C@H](CCC(=O)O)[C@H]1CC[C@H]2[C@@H]3CC[C@@H]4C[C@H](O)CC[C@]4(C)[C@H]3C[C@H](O)[C@]12C,-10.5%,–
COc1cccc(N(C)C(=S)Oc2ccc3c(c2)CCCC3)n1,20.8%,–
CC(CSC(=O)c1ccccc1)C(=O)N1C[C@@H](Sc2ccccc2)C[C@H]1C(=O)O (stereo not given in full),17.2%,–
C[N+](C)(C)CCOC(=O)CCC(=O)OCC[N+](C)(C)C,13.2%,–
C=CC(=O)OCCOCCOC(=O)C=C,–,61.4 µM (active)
CCCCCCCC#N,-15.6%,–
Cc1cccc(C)c1NC(=O)CN(CC(=O)O)CC(=O)O,5.08%,–
NCC(=O)O,25.4%,–
C=C(C)C(=O)OCCO,13.4% [at 95.3 µM],–
O=[N+]([O-])c1ccc(NCCO)c(OCCO)c1,–,61.2 µM (active)
O=C(O)c1ccco1,23.7%,–
CCOC(=O)Cc1cccc2ccccc12,7.3%,–
C[C@H]1C[C@H]2[C@@H]3CCC4=CC(=O)C=C[C@]4(C)[C@@]3(Cl)[C@@H](O)C[C@]2(C)[C@@]1(O)C(=O)CO,9.88%,–
CCCCc1ncc(/C=C(\Cc2cccs2)C(=O)O)n1Cc1ccc(C(=O)O)cc1,12.6%,–
Nc1cccc([N+](=O)[O-])c1,-9.86%,–
CNCCCCOc1ccccc1Cc1ccccc1,4.8%,–
C=CCOC(=O)CCC1CCCCC1,4.75%,–

Structure (SMILES),"activity, negative = cytotoxicity",Potency
CCn1cc(C(=O)O)c(=O)c2cnc(N3CCNCC3)nc21,9.36% [at 39.1 µM],–
CC1=CCCC(C)(C)C12CCC(C)O2 (stereo not given),-8.84%,–
COC(=O)C1=C(C)NC(COC(N)=O)=C(C(=O)OC(C)C)C1c1cccc(Cl)c1Cl (stereo not given),6.22%,–
CCO[Si](CCCCl)(OCC)OCC,15.8%,–
CN1CCC(=C2c3ccccc3Sc3ccccc32)CC1,–,26.6 µM (active)
CC(=O)c1ccc2c(c1)N(CCCN1CCC(CCO)CC1)c1ccccc1S2,-3.66% [at 39.1 µM],–
S=C([S-])NCCNC(=S)[S-].[Mn+2],-15.4%,–
CCCCC(=O)OCC(=O)[C@H]1[C@H](C)C[C@H]2[C@@H]3C[C@H](F)C4=CC(=O)C=C[C@]4(C)[C@@]3(F)[C@@H](O)C[C@@]21C,21.1%,–
C=CC(=O)OCCOCCOCCOCCOC(=O)C=C,–,54.8 µM (active)
Cn1c(=O)cc(Oc2ccc(F)cc2F)c2cnc(NCC(C)(C)O)nc21,-27.3%,–
Nc1c(CC(=O)O)cccc1C(=O)c1ccc(Br)cc1,-12.7%,–
CCCCCCCCCCCCCCOS(=O)(=O)O,9.26%,–
Nc1ccc(S(=O)(=O)Nc2ccccc2)cc1,9.42%,–
O=C(O)c1nc(Cl)c(Cl)c(Cl)c1Cl,-2.68%,–
CCOc1ccc(O)cc1,-9.24%,–
C1CCCNCCC1,16.4%,–
COC(C)OC,13.7%,–
O=C(O)c1ccc(S(=O)(=O)O)cc1C(=O)O,12.3%,–
CC(=O)[O][Al][O]C(C)=O,–,inactive
CCCCCCc1ccc(-c2ccc(C#N)cc2)cc1,21.5%,–
